CYP2C9 inh: human CYP2C9 inhibition; inhibition, % at 5 µM; P11712; 20% of 96,000 active; CYP2C9 Supersomes, luciferin-H conversion, luminescence;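 active = blocking of liver enzyme CYP2C9 beyond about 50% at 5 µM, limit read from the data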
CYP2C19 act: activators of human cytochrome P450 2C19; P33261; recombinant CYP2C19, luciferin-H EGE luminescence; hits give high values; 0 = fully inhibited enzyme, 1 = untreated enzyme; activation factor at 5 µM; 96,000 tested, under 10 active; AID 1025;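 active = activation factor of at least 2 at 5 µM in the primary screen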;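 also: 0 = wells with 2.5 mM tranylcypromine and 1 = vehicle-only wells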
Cav3 T inh: inhibitors of human Cav3.2 T-type calcium channel | O95180 | Cav3.2-expressing cells, Fluo-4 calcium fluorescence FDSS; hits give low values | B-score at 10 µM | 4% of 100,000 active | AID 449739;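 active = single-dose well whose peak fluorescence ratio is a statistical outlier from its plate by either plate-standardised score or position-corrected B-score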
CYP2C9 activ: activators of human CYP2C9. P11712. recombinant CYP2C9, luciferin-H conversion, luminescence; hits give high values; factor 1 = untreated enzyme, 0 = blocked. activation factor at 5 µM. 1.4% of 96,000 active;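 active = activation factor of 2 or more for CYP2C9 at a 5 µM dose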;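 also: 0 = sulfaphenazole-blocked wells and 1 = vehicle-only wells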
CYP2C19 inhib: inhibitors of human CYP2C19. CYP2C19 Supersomes, luciferin-H EGE luminescence, 30 min. inhibition, % at 5 µM. 21% of 96,000 active;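 active = CYP2C19 inhibition above a set limit at 5 µM in the primary screen, cut at about 50% in these data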;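 also: plate controls were negative control wells for no effect and 2.5 mM tranylcypromine positive control for full effect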
Pyk2 oligo antag: antagonists of human Pyk2 oligomerization; Q14289; Q293 cells, Pyk2 FERM NanoBiT luminescence; hits give low values; z-score (the deposit names both 25 µM and 10 µM); 0.83% of 99,000 active;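 active = Z-score of -3 or lower, scaled per plate to the spread of control and sample wells; inactive = z-score above -3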;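 also: negative z-score means lost luminescence so less FERM oligomerization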
An asterisk follows results filed as active; / = not tested or not shown. An excerpt weighted towards active compounds, which were near 27% of everything screened.

SMILES	CYP2C9 inh	CYP2C19 act	Cav3 T inh	CYP2C9 activ	CYP2C19 inhib	Pyk2 oligo antag
COC(=O)c1[nH]c2cc(C)ccc2c1NC(=O)CN1CCc2cc(OC)c(OC)cc2C1	49.3	0.5	0.155	0.5	51.2*	-0.22
Cc1ccc(-c2nnc(Nc3ccccc3)c3ccccc23)cc1S(=O)(=O)NCC1CCCO1 (stereo unspecified)	64.5*	0.4	-3.98	0.4	56.2*	-1.74
COc1ccc(OC)c(C(c2nnnn2C2CCCC2)N2CCc3ccccc3C2)c1 (stereo unspecified)	54.0*	0.2	/	0.5	80.1*	-1.2
CC(NC(=O)c1cccnc1)C(c1cccs1)N1CCN(C)CC1 (stereo unspecified)	1.2	0.9	0.474	1	9.0	/
CCOC(=O)C(NC(C)=O)(N1CCc2ccccc2C1)C(F)(F)F (stereo unspecified)	91.7*	0.3	-1.17	0.1	74.8*	0.57
COc1cc2c(cc1NC(=O)CSc1nnc(Cc3cccs3)n1Cc1ccco1)oc1ccccc12	84.1*	0.4	-3.06	0.2	58.5*	-2.59
Cc1ccc(-c2c(C#N)c(N)nc3c2CCCCC3)o1	50.4*	0.5	-1.88	0.5	53.1*	0.5
CCOC1(OCC)N=C(N)C2(C#N)C(c3cccc(C)c3)C12C#N (stereo unspecified)	23.3	0.7	0.128	0.8	28.9	-0.54
Cc1ccc2c(c1)nnn2C1CCN(S(=O)(=O)c2ccc(C(=O)N3C(C)CCCC3C)cc2)CC1 (stereo unspecified)	49.6	0.2	/	0.5	76.9*	-0.91
COc1ccc(-c2nnc(SCC(=O)N(Cc3ccccc3)C(C)(C)C)o2)cc1OC	2.4	0.6	-7.06*	1	40.9	-2.27
c1csc(-c2nn3c(C4COc5ccccc5O4)nnc3s2)c1 (stereo unspecified)	51.2*	0.4	/	0.5	57.9*	-0.2
COC(=O)c1cc(NC(=O)c2ccoc2C)cc(C(=O)OC)c1	39.5	0.8	0.0848	0.6	16.7	-0.16
CCOC(=O)c1ccc(NS(=O)(=O)c2c(N)[nH]c(=O)[nH]c2=O)cc1	/	/	0.123	/	/	/
O=C(Nc1cc(Cl)ccc1N1CCOCC1)c1cnccn1	/	/	-1.59	/	/	-1.17
COc1cc(Cl)ccc1S(=O)(=O)n1nc(C)cc1C	15.0	0.3	-1.32	0.8	75.0*	0.19
COC(=O)c1ccc(CN2C(=O)NC3(CCCCC3C)C2=O)o1 (stereo unspecified)	-7.5	0.9	0.618	1.1	8.7	-0.87
COc1ccc(Nc2nc(Nc3ccc(OC)cc3)nc(SC3=NCCS3)n2)cc1	64.1*	0.4	-5.88*	0.4	58.8*	-2.38
CC1Cc2ccccc2N1C(=O)CSc1nc(-c2ccco2)cc(C(F)(F)F)n1 (stereo unspecified)	7.9	1	0.653	0.9	1.7	-0.02
C=C1CCN([C@@H](CC(C)C)C(=O)NCc2cc(OC)c(OC)c(OC)c2)S(=O)(=O)c2ccccc21	/	/	-0.125	/	/	/
O=C1[C@H]2[C@@H](C(=O)N1c1cc(Cl)cc(Cl)c1)[C@]1(C(=O)Nc3ccccc31)N1CCC[C@@H]21	89.5*	0.5	-1.89	0.1	51.9*	-0.14
O=c1c2ccccc2c2ccccc2c(=O)n1Cc1ccco1	72.7*	0.2	-3.11	0.3	81.4*	-0.31
Cc1ccc(N2C(=O)C3ON(c4ccccc4)C(c4ccncc4)C3C2=O)c(C)c1 (stereo unspecified)	95.4*	0	-0.988	0	100.4*	1.9
CC(C)NC(=O)CN1CCN(c2ncccn2)CC1	8.3	0.9	0.644	0.9	10.2	0.12
Cc1ccc(S(=O)(=O)N2Cc3ccccc3CC2C(=O)Nc2cc(C)on2)cc1 (stereo unspecified)	84.6*	0.2	-1.15	0.2	82.8*	-0.25
CCN(CC)CCNC(=O)Cn1c(C)cc2ccccc2c1=O	-14.2	1.1	0.00924	1.1	-8.3	1.4
SMILES	CYP2C9 inh	CYP2C19 act	Cav3 T inh	CYP2C9 activ	CYP2C19 inhib	Pyk2 oligo antag
CCc1c(C)sc(NC(=O)c2cc(-c3ccc(O)cc3)on2)c1C#N	-106.1	1	0.241	2.1*	-1.8	/
Nc1nc(NCc2ccco2)nn1-c1ccccc1	0.2	1	-0.335	1	4.4	-0.42
NC(=O)[C@@H]1CCCNc2c(I)cc([N+](=O)[O-])cc2C(=O)N[C@@H](CO)C(=O)NCC(=O)N1	/	/	0.0519	/	/	/
NC(=O)Cc1c[nH]c2cccc(O)c12	1.3	1	-0.23	1	0.4	0.26
C=CCn1c(SCc2nc3ccccc3[nH]2)nnc1-c1ccc(OC)cc1	22.3	0.2	0.811	0.8	81.2*	1.04
CCC(Oc1ccc2c(c1)C(=O)CC(C)(C)O2)C(=O)NCCN1CCCCCC1 (stereo unspecified)	22.8	0.8	/	0.8	22.2	0.03
CCOc1cc(NC(=O)c2ccco2)c(OCC)cc1NC(=O)CCC(=O)NCc1cccnc1	36.0	1.1	-0.838	0.6	-8.6	0.7
COc1ccc(C(=O)/C(=C/c2cccs2)c2nc3ccccc3o2)cc1	68.6*	0.7	-4.25	0.3	26.0	-1.71
O=C(O)C1C2C=CC(C2)C1C(=O)NC(c1ccccc1)c1ccccc1 (stereo unspecified)	-34.8	1.2	0.0531	1.3	-17.4	-0.1
S=c1[nH]cc(-c2ccccc2)n1-c1ccccc1	78.4*	0.2	1.01	0.2	79.1*	-0.62
O=C(CSc1nnc(-c2ccc(O)cc2)n1Cc1ccco1)c1cccs1	78.5*	0.3	0.0267	0.2	65.2*	-1.13
CCOC(=O)c1ccc(NC(=O)Cn2nnc(-c3ccccc3)n2)cc1	30.6	1	-1.84	0.7	-2.8	0.85
Cc1ccc(OCC(=O)OCC(=O)c2c(N)n(C)c(=O)n(C)c2=O)cc1C	24.5	0.4	1.12	0.8	59.5*	0.12
O=c1c(N2CCCCC2)coc2ccccc12	-29.0	0.8	1.03	1.3	15.0	-0.23
CCOc1cc2[nH]c(=O)n(CCCCC(=O)NCc3ccco3)c(=O)c2cc1OCC	/	/	0.96	/	/	-0.05
N#CNC1=NCN(Cc2ccccc2)CN1	-12.2	1.1	-1.24	1.1	-7.9	-0.02
O=C(c1ccc(CS(=O)(=O)c2ccc(Br)cc2)o1)N1CCCCCC1	-29.1	0.2	-0.387	1.3	80.3*	/
CCCNC(=O)C1CNc2ccccc2O1 (stereo unspecified)	-3.2	1.1	-0.438	1	-8.3	1.32
Cc1ccc(C=Nc2ccc(N(C)C)cc2)o1	43.5	0.5	-1.47	0.6	52.5*	-0.32
CCOc1ccc(NC(=O)Cn2nnc(C(=O)NCc3ccccc3OC)c2N)cc1	-113.1	0.9	0.456	2.1*	12.2	0.09
CCOc1ccc(CN2CCN(C(=O)c3cccc(F)c3)CC2)cc1	/	/	1.27	/	/	0.35
COc1cccc(C(=O)CSc2nnc(-c3cc(OC)cc(OC)c3)o2)c1	-1.2	1	0.217	1	0.4	0.08
CCCCSc1nnc([C@H](CC(C)C)NC(=O)OC(C)(C)C)o1	55.7*	0.4	-2.66	0.4	61.7*	-0.58
CCOc1cc(CNc2ccc(Br)cc2)cc(Br)c1OCC(=O)NC(C)(C)C	89.1*	0.8	-0.795	0.1	20.9	-1.26
CCN(CC)c1ccc(NC(=O)C2CCCN(S(=O)(=O)c3cccnc3)C2)c(C)c1 (stereo unspecified)	8.1	0.7	-0.82	0.9	27.2	/
Cc1ccc2c(c1)c1c(n2CC(O)CNC(C)(C)C)CCCC1 (stereo unspecified)	-0.9	0.7	-1.45	1	27.5	/

Source: PubChem (several laboratories)
